Measurements taken from PubChem BioAssay AID651994 (Sanford-Burnham Center for Chemical Genomics, 2013).
Among all 2,500 compounds or so, about 790 (32%) were called active.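 The calls were made as follows: active = mean cytotoxicity at 5 µM above about 25% (limit read from the data); inactive = the rest.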 Shown is part of a subset that was picked to be rich in actives.

assay: cytotoxicity in Sufu-KO-LIGHT cells, confirmation, cytotoxicity control for Gli-SUFU antagonist project, cell-based, ATP luminescence, single concentration (AID 651994); conditions: at 5 µM, hits give high values;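 also: cells exposed to compound overnight for roughly 16 to 18 hours; plate controls were DMSO wells with cells for no effect and medium without cells for full effect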

Row | SMILES | cytotoxicity
1 | CCOc1cccc(=NC2CCCCC2)c2c(C)[nH]c(C)c12 | 32.3% (active)
